Data: PubChem BioAssay (NCATS)
Where “and” joins values, the source holds several entries; their conditions need not be identical. Equal entries are not always repeated. Records with an inconclusive call do not appear. A call without a number means that no potency is given here. Unmarked numbers belong to inactive results. Calls of active or inactive are those of the source. Unless noted, calls come from the whole dose curve; as a rule, active = well fitted curve in the direction sought with a large enough effect; inconclusive = small, poorly fitted or top-dose-only effect, or another doubt; inactive = no such curve, though single readings can be large; an effect the other way counts as inactive or inconclusive.

Assays:
[1] = biological target: Cellular tumor antigen p53 (Homo sapiens) (UniProt P04637); assay: Primary qHTS for small molecule compounds that upregulate eGFP-tagged delta133p53alpha (in N-terminal) cells. (AID 2060322); conditions: NCI-H358 eGFP-delta133p53alpha fluorescence, 24 h; activation: stronger effect = higher value; note: nearly all actives have a fitted effect of over 75% in size; note: potency is the fitted concentration of half-maximal effect; for activation: series mostly up to about 56 µM
Summary of the method: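 NCI-H358 cells pre-induced 24 h with 10 ng/ml doxycycline to express N-terminal eGFP-delta133p53alpha, then dosed 24 h at 37C without doxycycline; fixed, Hoechst-stained, GFP intensity by laser scanning cytometry, normalized to DMSO (0%) and 57.5 uM 5-azacytidine (100%).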

[2] = biological target: Cellular tumor antigen p53 (Homo sapiens) (UniProt P04637); assay: Primary qHTS for small molecule compounds that upregulate eGFP-tagged delta133p53alpha (in C-terminal) cells. (AID 2060324); note: potency is the fitted concentration of half-maximal effect
Summary of the method: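 In this qHTS, GFP-tagged delta133p53alpha levels are measured in fixed NCI-H358 cells after 24 h compound exposure at 37 °C. The cells are pre-induced with 100 ng/ml doxycycline, and signal is normalized to DMSO-treated wells as 0%.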

[3] = biological target: Aldehyde dehydrogenase, mitochondrial (Homo sapiens) (UniProt P05091); assay: qHTS for Inhibitors of the Aldehyde Dehydrogenase Family (ALDH2) Validation screens (AID 2061302; active = well fitted inhibition curve with a large enough effect; title and protocol of this record describe different tests)
[4] = biological target: Retinaldehyde dehydrogenase 3 (Homo sapiens) (UniProt P47895); assay: qHTS for Inhibitors of the Aldehyde Dehydrogenase Family (ALDH1A3) Validation screen (AID 2061312); note: nearly all actives have a fitted effect of over 45% in size
[5] = BET inhibitor-based combinations targeting novel dependencies in MECOM-rearranged (r) AML: SET-2 cell line (AID 2202231); conditions: SET-2 AML cells viability, CellTiter-Glo luminescence, 48 h; viability: stronger effect = lower value, concentration not given here; note: nearly all actives have a fitted effect of over 35% in size; note: potency is the fitted concentration of half-maximal effect
Summary of the method: (§1)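 AML cell lines seeded at 500 cells/well, treated with 11-point dose curves for 48 h. Viability by CellTiter-Glo luminescence, normalised to DMSO and empty wells; activity expressed as AUC and per-cell-line Z-transformed AUC.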

[6] = BET inhibitor-based combinations targeting novel dependencies in MECOM-rearranged (r) AML: OCI-AML3 cell line (AID 2202232); conditions: Potency: OCI-AML3 viability; note: nearly all actives have a fitted effect of over 35% in size; note: potency is the fitted concentration of half-maximal effect
Summary of the method: as §1

[7] = BET inhibitor-based combinations targeting novel dependencies in MECOM-rearranged (r) AML: MV-4-11 cell line (AID 2202233); note: nearly all actives have a fitted effect of over 45% in size; note: potency is the fitted concentration of half-maximal effect
Summary of the method: (§2)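 Cells at 500/well were exposed for 48 hr to MIPE v5.0 drugs as 11-point dose curves. Viability was read by CellTiter-Glo luminescence and normalized to DMSO and empty-well controls. Activity was expressed as AUC and per-cell-line Z-AUC.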

[8] = BET inhibitor-based combinations targeting novel dependencies in MECOM-rearranged (r) AML: HNT-34 cell line (AID 2202234); note: nearly all actives have a fitted effect of over 35% in size; note: potency is the fitted concentration of half-maximal effect
Summary of the method: as §2

[9] = BET inhibitor-based combinations targeting novel dependencies in MECOM-rearranged (r) AML: UCSD-AML1 cell line (AID 2202235); note: nearly all actives have a fitted effect of over 40% in size; note: potency is the fitted concentration of half-maximal effect
Summary of the method: as §2

[10] = BET inhibitor-based combinations targeting novel dependencies in MECOM-rearranged (r) AML: AML-191 cell line (AID 2202236; note: nearly all actives have a fitted effect of over 35% in size; note: potency is the fitted concentration of half-maximal effect)
Summary of the method: as §1

[11] = BET inhibitor-based combinations targeting novel dependencies in MECOM-rearranged (r) AML: AML-194 cell line (AID 2202237; note: nearly all actives have a fitted effect of over 40% in size; note: potency is the fitted concentration of half-maximal effect)
Summary of the method: as §1

[12] = biological target: Retinaldehyde dehydrogenase 3 (Homo sapiens) (UniProt P47895); assay: qHTS for Inhibitors of the Aldehyde Dehydrogenase Family (ALDH1A3) Primary screen (AID 2061315)

Cellular tumor antigen p53 (Homo sapiens), sequence (P04637 whole entry, looked up): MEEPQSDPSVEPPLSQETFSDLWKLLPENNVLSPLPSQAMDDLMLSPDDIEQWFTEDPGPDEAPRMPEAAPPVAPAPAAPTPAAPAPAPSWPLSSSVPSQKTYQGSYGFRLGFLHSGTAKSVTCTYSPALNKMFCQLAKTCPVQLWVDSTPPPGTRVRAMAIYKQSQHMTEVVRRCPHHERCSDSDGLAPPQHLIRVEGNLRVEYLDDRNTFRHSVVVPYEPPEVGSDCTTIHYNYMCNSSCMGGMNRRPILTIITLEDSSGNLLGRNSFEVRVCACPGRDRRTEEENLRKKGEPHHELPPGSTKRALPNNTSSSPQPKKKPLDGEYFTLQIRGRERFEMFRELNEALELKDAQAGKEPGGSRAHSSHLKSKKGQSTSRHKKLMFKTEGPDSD

| Compound | activation [1] | Potency [2] | Potency [3] | Potency [4] | viability [5] | Potency [6] | Potency [7] | Potency [8] | Potency [9] | Potency [10] | Potency [11] | Potency [5] | Potency [12] | Potency [1] |
| --- | --- | --- | --- | --- | --- | --- | --- | --- | --- | --- | --- | --- | --- | --- |
| C1COC(NC(C2CC2)C2CC2)=N1 | 11% and 4.18% | inactive | inactive | inactive | 117% | inactive | inactive | inactive | inactive | inactive | inactive | – | – | – |
| O=C(CCc1ccc(O)cc1)c1c(O)cc(O)cc1O | 27.3% and 7.98% | inactive | inactive | inactive | 105% | – | – | – | – | – | – | – | – | – |
| Cc1cc(Cl)ccc1OCCCC(=O)NO | 35.3% and -37.1% and -6.7% | inactive | inactive | inactive | – | 20.9 µM (active) | 18.6 µM (active) | 1.48 µM (active) | 3.72 µM (active) | 3.72 µM (active) | 4.17 µM (active) | 1.32 µM (active) | – | – |
| Nc1nc2c(ncn2COC(CO)CO)c(=O)[nH]1 | -11.7% | inactive | inactive | inactive | 113% | inactive | inactive | inactive | inactive | inactive | inactive | – | – | – |
| O=C1N(c2ccccc2)c2ccccc2C1(Cc1ccncc1)Cc1ccncc1 | 10.9% and -8.78% and -29% | inactive | inactive | inactive | 104% | inactive | inactive | – | inactive | inactive | – | – | – | – |
| Clc1ccccc1C(c1ccccc1)(c1ccccc1)n1ccnc1 | -9.6% and -24.2% | inactive | inactive | inactive | – | 16.6 µM (active) | 18.6 µM (active) | 18.6 µM (active) | – | 23.5 µM (active) | – | 18.6 µM (active) | – | – |
| O=C(CCCN1CCC(O)(c2ccc(Cl)cc2)CC1)c1ccc(F)cc1 | 37.6% and -8.4% | inactive | inactive | inactive | – | – | – | – | – | – | – | – | – | – |
| O=c1[nH]c(=O)n([C@H]2C[C@H](O)[C@@H](CO)O2)cc1Br | -16.4% and -22.3% | inactive | inactive | inactive | – | – | – | – | – | – | – | – | – | – |
| Nc1nc2c(ncn2COCCO)c(=O)[nH]1 | 6.69% and 13.1% | inactive | inactive | inactive | 125% | inactive | inactive | inactive | inactive | inactive | inactive | – | – | – |
| Cc1cnc(NC(=O)C2=C(O)c3ccccc3S(=O)(=O)N2C)s1 | -27.7% and -26.4% and -6.82% | inactive | inactive | inactive | 110% and 107% and 111% | inactive | inactive | – | inactive | inactive | inactive | – | – | – |
| CC(C)NCC(O)COc1ccc(CCOCC2CC2)cc1 (stereo not given) | -6.83% and 29.3% and -23.2% | inactive | inactive | inactive | 115% | inactive | inactive | inactive | – | inactive | inactive | – | – | – |
| CC(CCc1ccccc1)NCC(O)c1ccc(O)c(C(N)=O)c1 (stereo not given) | 11.5% and 18% | inactive | inactive | inactive | – | – | – | – | – | – | – | – | inactive | – |
| COc1ccc([C@@H]2Sc3ccccc3N(CCN(C)C)C(=O)[C@@H]2OC(C)=O)cc1 | 17.5% and -3.98% | inactive | inactive | inactive | 101% | inactive | inactive | inactive | inactive | inactive | inactive | – | – | – |
| CC(C)NCC(O)c1ccc(NS(C)(=O)=O)cc1 (stereo not given) | -72.6% | inactive | inactive | inactive | 116% | inactive | inactive | inactive | inactive | – | inactive | – | – | – |
| COC(=O)Nc1nc2ccc(C(=O)c3cccs3)cc2[nH]1 | -4.18% | inactive | inactive | inactive | – | 0.0934 µM (active) | 0.118 µM (active) | 0.0833 µM (active) | 0.0833 µM (active) | 0.0661 µM (active) | 0.332 µM (active) | 0.209 µM (active) | – | – |
| Cc1ccc(C(=O)Nc2ccc(S(=O)(=O)O)c3cc(S(=O)(=O)O)cc(S(=O)(=O)O)c23)cc1NC(=O)c1cccc(NC(=O)Nc2cccc(C(=O)Nc3cc(C(=O)Nc4ccc(S(=O)(=O)O)c5cc(S(=O)(=O)O)cc(S(=O)(=O)O)c45)ccc3C)c2)c1 | -19.3% and -10.7% and -18.3% | inactive | inactive | inactive | 108% | inactive | inactive | inactive | inactive | inactive | inactive | – | – | – |
| CCCN(CCC)C(=O)C(CCC(=O)O)NC(=O)c1ccccc1 (stereo not given) | -4.18% and 0.787% | inactive | inactive | inactive | 109% | inactive | inactive | inactive | inactive | inactive | inactive | – | – | – |

| Compound | activation [1] | Potency [2] | Potency [3] | Potency [4] | viability [5] | Potency [6] | Potency [7] | Potency [8] | Potency [9] | Potency [10] | Potency [11] | Potency [5] | Potency [12] | Potency [1] |
| --- | --- | --- | --- | --- | --- | --- | --- | --- | --- | --- | --- | --- | --- | --- |
| COc1ccc2[nH]cc(CCNC(C)=O)c2c1 | 4.42% and -13.4% and -16.3% | inactive | inactive | inactive | 124% | inactive | inactive | inactive | inactive | inactive | inactive | – | – | – |
| Cc1cccc(-c2[nH]ncc2-c2ccc3ncccc3n2)n1 | 39.6% and -70.9% | inactive | inactive | inactive | 105% | inactive | inactive | 20.9 µM (active) | – | inactive | inactive | – | – | – |
| Nc1ncnc2c1ncn2[C@@H]1O[C@H](CO)[C@@H](O)[C@H]1O | 6.69% and -13% | inactive | inactive | inactive | 126% | inactive | inactive | inactive | inactive | inactive | inactive | – | – | – |
| CC(C)(C)NCC(O)c1ccc(O)c(CO)c1 (stereo not given) | -7.9% and 9.21% and -24.1% | inactive | inactive | inactive | 115% | inactive | inactive | inactive | inactive | inactive | inactive | – | – | – |
| CCn1cc(C(=O)O)c(=O)c2cc(F)c(N3CCNC(C)C3)c(F)c21 (stereo not given) | -0.837% and 16.4% and -15.6% | inactive | inactive | inactive | 95.2% | inactive | inactive | inactive | inactive | inactive | inactive | – | – | – |
| CCCc1c(OCCCOc2ccc(OCC(=O)O)cc2)ccc(C(C)=O)c1O | -13.9% | inactive | inactive | inactive | 119% | inactive | inactive | inactive | – | inactive | inactive | – | – | – |
| Clc1nccc2c1ccc1ccccc12 | -42.2% | inactive | inactive | inactive | – | – | – | – | – | – | – | – | – | – |
| CCN(CC)CCNC(=O)c1c(C)[nH]c(/C=C2\C(=O)Nc3ccc(F)cc32)c1C | – | 6.75 µM (active) | inactive | inactive | – | 5.9 µM (active) | 0.0468 µM (active) | 1.86 µM (active) | 3.72 µM (active) | 3.72 µM (active) | 4.68 µM (active) | 16.6 µM (active) | – | 4.9 µM (active) and 26.9 µM (active) |
| Cn1cc(C2=C(c3ccc(Cl)cc3Cl)C(=O)NC2=O)c2ccccc21 | – | 2.39 µM (active) | inactive | inactive | – | – | – | – | – | – | – | – | – | 10.7 µM (active) |
| NC(=O)c1ncn([C@@H]2O[C@H](CO)[C@@H](O)[C@H]2O)c1O | -26.8% and 40.7% | inactive | inactive | inactive | 109% and 121% | – | – | inactive | inactive | inactive | inactive | – | – | – |
| CN1CCC(=C2c3ccccc3C=Cc3ccccc32)CC1 | -15.3% and 19.5% and -34.1% | inactive | inactive | inactive | – | – | – | – | – | – | inactive | 13.2 µM (active) | – | – |
| CC(C(=O)O)c1cccc(C(=O)c2ccccc2)c1 (stereo not given) | 8.47% and 8.5% and -11% | inactive | inactive | inactive | 117% | – | inactive | inactive | – | inactive | inactive | – | – | – |
| O=c1c(O)c(-c2ccc(O)cc2O)oc2cc(O)cc(O)c12 | 15.3% and -27.9% | inactive | inactive | inactive | 122% | inactive | – | inactive | – | inactive | inactive | – | – | – |
| CC(=O)N1CCN(c2ccc(OC[C@H]3CO[C@](Cn4ccnc4)(c4ccc(Cl)cc4Cl)O3)cc2)CC1 | -11.5% and -0.0769% | inactive | inactive | inactive | – | inactive | inactive | inactive | inactive | inactive | – | – | – | – |
| CC(C)(Oc1ccc(C2CC2(Cl)Cl)cc1)C(=O)O (stereo not given) | -8.47% and 20.1% and -16.4% | inactive | inactive | inactive | 114% | – | inactive | inactive | inactive | inactive | inactive | – | – | – |
| CCN1CCCC1CNC(=O)c1cc(S(=O)(=O)CC)c(N)cc1OC (stereo not given) | -0.505% and -9.21% and -28.2% | inactive | inactive | inactive | 122% | – | inactive | inactive | – | inactive | inactive | – | – | – |
| CN1CCC(=C2c3ccccc3CC(=O)c3sccc32)CC1 | 59.8% and 8.47% and -42.7% | inactive | inactive | inactive | 112% | – | – | – | – | inactive | inactive | – | – | – |
